Laboratory results taken from PubChem BioAssay (NCATS).
Inconclusive results are not listed. Calls of active or inactive are those of the source. The call rests on the fitted dose curve; in most records, active means well fitted inhibition curve with a large enough effect; inconclusive means small, poorly fitted or top-dose-only effect; inactive means flat fitted curve, though single readings scatter.

Assays:
Assay in all cases: Cytotoxic Profiling of Annotated Libraries Using Quantitative High-Throughput Screening (AID 1296008); further: nearly all actives have a fitted effect of over 60% in size
Settings in all cases: Five cell lines viability, CellTiter-Glo ATP luminescence, 48-72 h; max response: active compounds read low
CRL-7250 = normal cell line; test system: CRL-7250
Outline: (§1)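 Cytotoxicity was measured as CellTiter-Glo ATP luminescence, read after 10 min at room temperature. Compound treatment of the cells lasted 48 or 72 hr at 37 degrees Celsius in a qHTS format.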

HEK293 = test system: HEK293
Outline: as §1

HaCat = test system: HaCat
Outline: as §1

KB-3-1 = test system: KB-3-1
Outline: as §1

NIH3T3 = test system: NIH3T3
Outline: as §1

Measured: max response
On the % scale 0 is the no-effect control and ±100 the full control effect.

NCc1c[nH]c(=S)n1[C@@H]1CCc2c(F)cc(F)cc2C1
inactive: CRL-7250 | HEK293 -9.28% | HaCat 3.97% | KB-3-1 -4.38% | NIH3T3 -1.29%

CC[C@H](NC(=O)[C@H](CS(=O)(=O)CC1CC1)N[C@@H](c1ccc(F)cc1)C(F)(F)F)C(=O)C(=O)NC1CC1
inactive: CRL-7250 3.55% | HEK293 -20.2% | HaCat -1.21% | KB-3-1 3.82% | NIH3T3 -16%

OC[C@@]1(O)CO[C@@H](OC[C@H]2O[C@@H](Oc3c[nH]c4ccccc34)[C@H](O)[C@@H](O)[C@@H]2O)[C@@H]1O
inactive: CRL-7250 -23.1% | HEK293 -21.5% | HaCat -26.1% | KB-3-1 -0.625% | NIH3T3 1.55%

COC(=O)c1cc(OC)c(O[C@@H]2O[C@@H](C)[C@H](O)[C@@H](O)[C@H]2O)c(OC)c1
inactive: CRL-7250 | HEK293 -6.73% | HaCat -17.1% | KB-3-1 4.85% | NIH3T3 2.7%

C=C1CCCC2(C)CC3(OC)OC(=O)C(C)=C3CC12 (stereo not given)
inactive: CRL-7250 2.37% | HEK293 3.93% | HaCat 2.5% | KB-3-1 -2.16% | NIH3T3 -10.6%

CC1OC(OC2C(C)OC(OC3C(OC(=O)C45CCC(C)(C)CC4C4=CCC6C7(C)CCC(OC8OC(C(=O)O)C(O)C(O)C8OC8OC(CO)C(O)C(OC9OC(C)C(O)C(O)C9O)C8O)C(C)(CO)C7CCC6(C)C4(C)CC5)OC(CO)C(O)C3O)C(O)C2O)C(O)C(O)C1O (stereo not given)
inactive: CRL-7250 3.83% | HEK293 1.99% | HaCat -14.7% | KB-3-1 | NIH3T3 -18.1%

O=C(CCc1ccccc1)N1CCC(O)(Cn2cnc3cc(Cl)ccc3c2=O)CC1
inactive: CRL-7250 -1.98% | HEK293 -25.5% | HaCat -6.79% | KB-3-1 -17% | NIH3T3 -4.94%

O=C(OC[C@H]1O[C@H](O[C@]2(CO)O[C@H](CO)[C@@H](O)[C@@H]2O)[C@H](O)[C@@H](O)[C@@H]1O)c1ccccc1
inactive: CRL-7250 -1.41% | HEK293 1.14% | HaCat 0.397% | KB-3-1 8.19% | NIH3T3 4.12%

COC(=O)c1ccccc1O[C@@H]1O[C@H](CO)[C@@H](O)[C@H](O)[C@H]1O[C@@H]1O[C@@H](C)[C@H](O)[C@@H](O)[C@H]1O
inactive: CRL-7250 | HEK293 3.36% | HaCat -1.51% | KB-3-1 3.4% | NIH3T3 0.854%

CC(C)CC1NC(=O)C(C)NC(=O)C(CC(C)C)OC(=O)CCCNC1=O (stereo not given)
inactive: CRL-7250 -2.1% | HEK293 -5.55% | HaCat -8.69% | KB-3-1 | NIH3T3 -22.2%

Cc1cc(Cl)ccc1COc1ccnn1-c1cc(C(=O)O)ccn1
inactive: CRL-7250 0.791% | HEK293 -13.3% | HaCat -5.14% | KB-3-1 | NIH3T3 0.276%

COc1ccc2cc(C(C)C(=O)Oc3ccc(C(N)=S)cc3)ccc2c1 (stereo not given)
inactive: CRL-7250 | HEK293 -0.854% | HaCat 2.17% | KB-3-1 7.25% | NIH3T3 3.5%

CN(C)C(=O)NC1CCC(CCN2CCN(c3cccc(Cl)c3Cl)CC2)CC1 (stereo not given)
inactive: CRL-7250 1.18% | HEK293 -2.35% | HaCat | KB-3-1 -7.32% | NIH3T3 -6.34%

CC1(C)CC[C@]2(C(=O)OC3OC(CO)C(O)C(O)C3O)CC[C@]3(C)C(=CCC4[C@@]5(C)CC[C@H](OC6OC(C(=O)O)C(O)C(OC7OC(CO)C(O)C(O)C7O)C6O)C(C)(C)C5CC[C@]43C)C2C1 (stereo not given in full)
inactive: CRL-7250 1.42% | HEK293 1.3% | HaCat -1.22% | KB-3-1 -3.39% | NIH3T3 0.867%

C[C@H](C/C=C/C(C)(C)O)[C@H]1CC[C@@]2(C)[C@@H]3[C@@H](O[C@@H]4O[C@H](CO)[C@@H](O)[C@H](O)[C@H]4O)C=C4C(CC[C@H](O)C4(C)C)[C@]3(C=O)CC[C@]12C (stereo not given in full)
inactive: CRL-7250 -2.26% | HEK293 -5.89% | HaCat -5.49% | KB-3-1 8.11% | NIH3T3 3.81%

CC1(C)CC[C@]2(C(=O)O)CC[C@]3(C)C(=CCC4[C@@]5(C)CC[C@H](O[C@@H]6O[C@H](C(=O)O)[C@@H](O[C@@H]7OC[C@@H](O)[C@H](O)[C@H]7O)[C@H](O)[C@H]6O)C(C)(C)C5CC[C@]43C)C2C1O (stereo not given in full)
inactive: CRL-7250 4.1% | HEK293 2.41% | HaCat -24% | KB-3-1 | NIH3T3 -13.7%
